The values below come from PubChem BioAssay (NCI).

Test systems include HCT-15 colon; HT29 colon; SNB-75 CNS; SNB-19 CNS; U251 CNS; PC-3 prostate; SK-MEL-5 melanoma; UACC-62 melanoma; LOX IMVI melanoma; SK-MEL-28 melanoma; SK-MEL-2 melanoma; EKVX NSCLC; SN12C renal; UO-31 renal; TK-10 renal; ACHN renal; CAKI-1 renal; A498 renal; CCRF-CEM leukemia; MOLT-4 leukemia.
What all share (test): NCI-60 one-dose screen, 48 h (100 = growth as untreated, 0 = no growth, -100 = all killed)
Common to all, as to details: 10 µM unless noted

About 83,000 compounds went through this panel and 20% of them were active in at least one assay; those are over-represented in the sample as a whole.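 Results are percent growth after 48 hours of single-concentration exposure. 100 means growth as in untreated cells, lower positive values show inhibition; negative values down to -100 show cell death.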 Unmarked numbers belong to inactive results. Activity calls are given as the source filed them. How the source made its calls: active means growth percent below 10; inactive means the rest.

For the molecule `C#Cc1cc(C(=O)Nc2ccc(CNCCN3CCOCC3)c(C(F)(F)F)c2)ccc1C`, the growth in the assay with HCT-15 colon is 88%; in the assay with HT29 colon it was 68.8%; with SNB-75 CNS, 76%; with SNB-19 CNS, 96.1%; in the assay with U251 CNS, 80.7%; in the assay with PC-3 prostate it was 89.3%. Moreover, the growth in the assay with SK-MEL-5 melanoma was 94.2%; in the assay with UACC-62 melanoma, 93.9%; in the assay on LOX IMVI melanoma, 1.04% (active); in the assay with SK-MEL-28 melanoma, 93.6%; with SK-MEL-2 melanoma it was 104%; in the assay on EKVX NSCLC it was 84.7%. For the same molecule, the growth was 93.5% with SN12C renal; 72.7% in the assay on UO-31 renal; 108% in the assay with TK-10 renal; 98.4% with ACHN renal; 82.7% in the assay on CAKI-1 renal; 90.4% in the assay on A498 renal. Besides, the growth in the assay on CCRF-CEM leukemia was 98.7%; in the assay with MOLT-4 leukemia it was 81.6%.
As for `COc1ccc(-c2cnc(NC(=O)CCCCCCNC(=O)C(O)(O)C(F)(F)F)s2)cc1`, the growth was 4.2% (active) in the assay on HCT-15 colon; 0.86% (active) in the assay with HT29 colon; 36.8% in the assay on SNB-75 CNS; 17.5% in the assay on SNB-19 CNS; -46.4% (active) with U251 CNS; 17.8% with PC-3 prostate. Further, the growth is -62.2% (active) in the assay with SK-MEL-5 melanoma; -31.8% (active) in the assay on UACC-62 melanoma; -89.5% (active) in the assay on LOX IMVI melanoma; 8.09% (active) in the assay on SK-MEL-28 melanoma; -27.3% (active) in the assay on SK-MEL-2 melanoma; 19.6% in the assay on EKVX NSCLC. Besides, the growth is 3.72% (active) in the assay on SN12C renal; -27.4% (active) in the assay with UO-31 renal; -20.1% (active) with TK-10 renal; -29.5% (active) with ACHN renal; -39.9% (active) with CAKI-1 renal; -44.2% (active) in the assay with A498 renal. In addition, the growth with CCRF-CEM leukemia was 18.7%; in the assay on MOLT-4 leukemia it was 6.5% (active).
On to `Cn1ncc2ncc(-c3ccc4ncc(C#N)c(N5CCc6cc(F)c(Cl)cc65)c4c3)cc21`, for which the growth in the assay with HCT-15 colon was 23.2%; in the assay with HT29 colon it was 41.4%; with SNB-75 CNS, -1.84% (active); with SNB-19 CNS, 51.6%; in the assay on U251 CNS, 48.6%; in the assay with PC-3 prostate, 26%. For the same molecule, the growth in the assay on SK-MEL-5 melanoma was 39.5%; in the assay on UACC-62 melanoma, 20.8%; in the assay on LOX IMVI melanoma, 19.3%; in the assay with SK-MEL-28 melanoma it was 48.4%; in the assay on SK-MEL-2 melanoma, 47.6%; in the assay with EKVX NSCLC, 11.3%. Further, the growth is 30.3% in the assay with SN12C renal; 3.14% (active) in the assay with UO-31 renal; 63.2% in the assay on TK-10 renal; 17% in the assay with ACHN renal; 13.6% with CAKI-1 renal; 2.55% (active) in the assay with A498 renal. Moreover, the growth in the assay with CCRF-CEM leukemia is 28.4%; in the assay with MOLT-4 leukemia, 12.6%.
In the case of `C#C[C@]1(O)CC[C@H]2[C@@H]3CC=C4c5sc(N6CCN(C)CC6)nc5CC[C@]4(C)[C@H]3CC[C@@]21C`, the growth with HCT-15 colon was 8.12% (active); in the assay with HT29 colon, 5.26% (active); with SNB-75 CNS it was 75.2%; in the assay on SNB-19 CNS, 63.3%; with U251 CNS, 21.8%; with PC-3 prostate, 22.4%. Further, the growth was 38.5% with SK-MEL-5 melanoma; 51.2% with UACC-62 melanoma; 25.6% in the assay on LOX IMVI melanoma; 31% in the assay with SK-MEL-28 melanoma; 36.8% in the assay on SK-MEL-2 melanoma; 68.5% in the assay with EKVX NSCLC. In addition, the growth with SN12C renal is 76.6%; in the assay on UO-31 renal it was 77.2%; in the assay with TK-10 renal, 100%; with ACHN renal, 47.2%; with CAKI-1 renal it was 54.2%; in the assay on A498 renal, 86%. For the same molecule, the growth with CCRF-CEM leukemia was -8.52% (active); in the assay on MOLT-4 leukemia, 1.27% (active).
As for `Cn1c2nc3ccccc3c-2cc2ccccc21`, the growth in the assay on HCT-15 colon is 25%; in the assay with HT29 colon, 30.2%; in the assay on SNB-75 CNS, 82.3%; with SNB-19 CNS it was 45.5%; with U251 CNS, 41.7%; in the assay with PC-3 prostate, 46.2%. The growth with SK-MEL-5 melanoma is 31.2%; in the assay on UACC-62 melanoma, 46.2%; with LOX IMVI melanoma, 18.9%; in the assay with SK-MEL-28 melanoma, 76.1%; in the assay on SK-MEL-2 melanoma, 105%; in the assay on EKVX NSCLC, 42.5%. Further, the growth is 33.7% in the assay with SN12C renal; 13.9% in the assay on UO-31 renal; 103% in the assay on TK-10 renal; 21.2% in the assay on ACHN renal; 18.9% with CAKI-1 renal; 21.3% with A498 renal. Also, the growth in the assay with CCRF-CEM leukemia was 50.8%; in the assay on MOLT-4 leukemia, 21.5%.
As for `O=C(/C=C/c1cc(Cl)ccc1Cl)Nc1ncc(Cc2ccc(Cl)cc2)s1`, the growth in the assay with HCT-15 colon is 7.86% (active); in the assay on HT29 colon, -22.8% (active); in the assay on SNB-75 CNS, 0.161% (active); in the assay on SNB-19 CNS, 19.1%; with U251 CNS, 2.48% (active); in the assay on PC-3 prostate, 27.3%. Moreover, the growth in the assay with SK-MEL-5 melanoma was 5.45% (active); with UACC-62 melanoma, 29.1%; in the assay on LOX IMVI melanoma, -37.3% (active); in the assay on SK-MEL-28 melanoma it was 52.6%; in the assay on SK-MEL-2 melanoma, 24.4%; in the assay on EKVX NSCLC, 30.2%. The growth with SN12C renal was 9.91% (active); in the assay on UO-31 renal, 19.3%; with TK-10 renal it was 34.1%; in the assay on ACHN renal it was 3.59% (active); in the assay with CAKI-1 renal, 2.37% (active); in the assay with A498 renal, -32.8% (active). In addition, the figures for the growth in the assay with CCRF-CEM leukemia and in the assay on MOLT-4 leukemia were 11.1% and 15.2%, respectively.
On to `O=C(/C=C/c1cccc(Br)c1)c1cccc(OCCCCOc2cccc(C(=O)/C=C/c3cccc(Br)c3)c2)c1`, for which the growth in the assay with HCT-15 colon was 108%; in the assay with HT29 colon, 117%; in the assay with SNB-75 CNS it was 96.8%; in the assay on SNB-19 CNS it was 94.3%; in the assay with U251 CNS, 105%; in the assay on PC-3 prostate it was 104%. Further, the growth in the assay on SK-MEL-5 melanoma was 99.4%; with UACC-62 melanoma it was 98.3%; with LOX IMVI melanoma, 96.6%; in the assay on SK-MEL-28 melanoma it was 110%; in the assay on SK-MEL-2 melanoma, 104%; in the assay with EKVX NSCLC, 101%. Further, the growth in the assay on SN12C renal is 99.7%; in the assay with UO-31 renal it was 91.4%; in the assay on TK-10 renal, 115%; in the assay on ACHN renal, 101%; in the assay on CAKI-1 renal, 100%; with A498 renal it was 113%. The values for the growth with CCRF-CEM leukemia and in the assay on MOLT-4 leukemia were 105% and 90.4%, respectively.
